# Source: PubChem BioAssay (The Scripps Research Institute Molecular Screening Center)
# In the library only some 2.2% were active in any assay of this set; here they are far more common.
# CHRM4 antagonist – CHRM4 antagonism in calcium assay. P08173. CHO-hM4 cells, ACh EC80, Fluo-8 calcium fluorescence. inhibition, % at 3 µM. AID 624125. hit rate 0.73% among 360,000;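 active means inhibition above its plate's cutoff, the mean inhibition of sample wells plus 3 SD, cut at about 27% in these data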;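 further: 0% = acetylcholine EC80 with DMSO and 100% = DMSO without agonist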
# CHRM1 PAM – human CHRM1 positive allosteric modulation; P11229; CHO-K1 hM1, Fluo-8 calcium fluorescence, ACh EC20; 0% = ACh EC20, 100% = maximal ACh; activation, % at 3 µM; hit rate 0.088% among 360,000; in the data active means activation above about 19%, passing the limit was not always enough
# Target sequence (P11229 whole entry, looked up): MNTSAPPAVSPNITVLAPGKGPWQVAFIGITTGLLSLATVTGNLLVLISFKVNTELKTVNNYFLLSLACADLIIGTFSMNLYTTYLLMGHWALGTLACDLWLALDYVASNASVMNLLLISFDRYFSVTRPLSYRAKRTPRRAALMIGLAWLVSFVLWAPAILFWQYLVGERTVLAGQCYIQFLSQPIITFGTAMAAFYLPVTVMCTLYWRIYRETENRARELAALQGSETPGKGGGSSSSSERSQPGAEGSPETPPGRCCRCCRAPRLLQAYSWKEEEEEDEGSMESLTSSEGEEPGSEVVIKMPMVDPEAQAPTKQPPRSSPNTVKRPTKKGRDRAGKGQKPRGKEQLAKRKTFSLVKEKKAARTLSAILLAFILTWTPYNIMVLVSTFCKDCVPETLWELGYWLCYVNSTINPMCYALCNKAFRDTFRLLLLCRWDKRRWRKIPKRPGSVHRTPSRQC
# M4 PAM – positive allosteric modulators of human muscarinic M4 receptor; activation, % at 3 µM; CHO-K1 hM4/Gqi5, Fluo-8 calcium fluorescence, ACh EC20; 0% = ACh EC20, 100% = maximal ACh; hit rate 0.4% among 360,000; P08173;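 active means activation above its plate's cutoff, the mean activation of sample wells plus 3 SD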
# CHRM4 agonist – CHRM4 agonism in calcium assay | P08173 | CHO-K1 hM4/Gqi5, Fluo-8 calcium fluorescence; vehicle 0%, full acetylcholine response 100% | activation, % at 3 µM | hit rate 0.14% among 360,000;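 active means activation above the run mean over all test wells plus 3 SD, cut at about 32% in these data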;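 further: peak over basal fluorescence ratio per well then scaled between controls; 0% = DMSO wells and 100% = acetylcholine at EC100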
# CHRM1 agonist – agonists of human M1 muscarinic receptor | activation, % at 3 µM | hit rate 0.33% among 360,000 | AID 588814 | CHO-K1 hM1, Fluo-8 calcium fluorescence, agonist mode; 0% DMSO, 100% acetylcholine EC100 | P11229;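 active means activation above the run's mean compound activation plus 3 SD, cut at about 16% in these data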;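 further: peak over basal fluorescence ratio within a 140 s kinetic read after compound addition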
# CHRM1 antagonist – antagonists of human M1 muscarinic receptor | P11229 | CHO-K1 hM1, Fluo-8 calcium fluorescence, ACh EC80 antagonist | inhibition, % at 3 µM | hit rate 1.3% among 360,000;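 active means percent inhibition above its own plate's cutoff, namely the mean of that plate's compound wells plus 3 SD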;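 further: peak over basal fluorescence ratio during 140 s after agonist addition; 0% = ACh EC80 plus DMSO and 100% = DMSO alone without agonist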
# * hit, by the source's call; . = no result shown.
SMILES,CHRM4 antagonist,CHRM1 PAM,M4 PAM,CHRM4 agonist,CHRM1 agonist,CHRM1 antagonist
Cc1cc(OCCCN2CCC(C(O)(c3ccccc3)c3ccccc3)CC2)ccc1Br,29*,.,-10,17,.,.
Cc1ccc(S(=O)(=O)N2[C@@H](c3ccc(Cl)cc3)C(C(=O)O)=CC[C@H]2c2ccc(Cl)c(Cl)c2)cc1,-4,3,3,0,-5,1
O=C(c1ccc(OC2CCN(C/C=C/c3ccccc3)CC2)cc1)N1CCCCC1,26,-14,-14,2,-6,30*
Cc1cc(OC(=O)C2CC2)c([N+](=O)[O-])c(=O)[nH]1,-10,-4,9,0,-4,0
CCN1CCN(c2ccc(NC(=O)COc3ccc(Cl)cc3C)cc2)CC1,28*,-27,-16,4,-8,100*
Nc1ccc(OCc2ccccc2)cc1,-5,1,0,0,-7,-2
COc1ccc(-c2cc(NC=O)c3ncc(-c4cccc(C(=O)NCCN(C)C)c4)n3c2)c(OC)c1,-5,-33,-3,0,-10,85*
CCCC(C)C(=O)Nc1ncc(S(=O)(=O)c2ccc([N+](=O)[O-])cc2)s1 (stereo not given),11,-5,-7,67*,40*,28
COc1ccccc1/C=N/NC(=O)c1ccc(CN2C(=O)c3cccc4cccc2c34)cc1,2,4,12,1,7,-23
Cc1cccc2cc(CN(CCN(C)C)C(=S)Nc3ccccc3)c(=O)[nH]c12,-7,8,36*,2,-8,-8
CC1(C)C(=O)NCCN1C(=O)CSc1nccc(-c2ccc(Br)cc2)n1,1,3,8,3,-1,-2
COc1cc(C)ccc1OCC(=O)OCC(=O)NCC1CCCCC1,-5,0,2,0,-3,6
Cc1ccccc1OCc1nc(-c2ccccc2)no1,1,-1,1,-1,-3,-13
Cc1nc2nc(SCC(=O)NCCCN3CCCC3)nn2c(C)c1Cc1ccccc1Cl,27*,-37,-20,1,-12,81*
c1ccc(CN2CCC(Nc3ncnc4sccc34)CC2)cc1,2,-5,1,0,-2,16
Cc1n[nH]c(C)c1NC(=O)c1cc([N+](=O)[O-])ccc1Cl,-6,-1,5,1,0,2
CCCSc1ccc([C@H]2N[C@@](C)(C(=O)OC)[C@H]3C(=O)N(C)C(=O)[C@@H]23)cc1,3,4,-3,-1,-3,-12
COC(=O)c1sccc1S(=O)(=O)Nc1ccc(C(O)(C(F)(F)F)C(F)(F)F)cc1,63*,-33,-17,133*,66*,39*
COc1ccc(CC(=O)Nc2ccc(S(=O)(=O)N(C)C3CCN(C)CC3)cc2)cc1,-4,-1,1,2,-4,5
COc1cccc(C(=O)C[n+]2ccccc2/C=N/O)c1,-3,-20,-16,8,-11,27*
CCC1(CC)C(=O)C2=C3C1[C@H](C(=O)OC)C=C(C(=O)OC)C[C@H]3[C@H]1C(=O)NC(=O)[C@H]1[C@H]2C (stereo not given in full),5,1,4,2,-3,-3
C#CCNC(=O)C[C@@H]1C[C@@]2(C(=O)OCC)CCC=C2N(Cc2ccco2)C1=O,-10,.,28*,1,.,.
CCOC(=O)C1(CC2CC2)CCN(Cc2cnc(N(C)C)s2)CC1,-26,-10,4,3,-5,8
CCOC(=O)c1sc(=S)n(-c2ccccc2Cl)c1SC,54*,-32,-16,-1,-11,100*
CC(=O)Nc1nonc1-n1nnc(C(=O)NCc2ccccc2)c1C,-2,13,4,1,-6,-8
O=C(COc1ccc(Cl)cc1Cl)NC(=S)Nc1ccc(CN2CCOCC2)cc1,-3,-20,-15,10,-6,37*
C#CCOCCOCCOCCNc1nc(N2CCN(C(=O)CCCCCCCCCCNC(=O)Cn3cc(CCCCCN)nn3)CC2)nc(N2CCN(C(=O)CCCCCCCCCCNC(=O)[C@H]([C@@H](C)CC)n3cc(CCCCN=C(N)N)nn3)CC2)n1,41*,-5,-15,-1,-11,0
O=C(CN1C(=O)NC2(CCCC2)C1=O)Nc1cc(Cl)ccc1Oc1ccccc1,-1,-4,-2,7,-5,5
CN(Cc1cnccn1)C(=O)CC1C(=O)NCCN1Cc1c(F)cccc1Cl (stereo not given),0,0,-2,0,-4,-1
CC(C(=O)NCC1(c2ccccc2)CCCC1)N1CCCC1 (stereo not given),43*,-22,-39,2,-9,97*
